The target in experiment [1] is T1, Aspartate--tRNA(Asp/Asn) ligase (Mycobacterium tuberculosis (strain ATCC 25618 / H37Rv)) (UniProt P9WFW3). Further: in the data most compounds retested in dose-response had high values.
T1 sequence (whole entry): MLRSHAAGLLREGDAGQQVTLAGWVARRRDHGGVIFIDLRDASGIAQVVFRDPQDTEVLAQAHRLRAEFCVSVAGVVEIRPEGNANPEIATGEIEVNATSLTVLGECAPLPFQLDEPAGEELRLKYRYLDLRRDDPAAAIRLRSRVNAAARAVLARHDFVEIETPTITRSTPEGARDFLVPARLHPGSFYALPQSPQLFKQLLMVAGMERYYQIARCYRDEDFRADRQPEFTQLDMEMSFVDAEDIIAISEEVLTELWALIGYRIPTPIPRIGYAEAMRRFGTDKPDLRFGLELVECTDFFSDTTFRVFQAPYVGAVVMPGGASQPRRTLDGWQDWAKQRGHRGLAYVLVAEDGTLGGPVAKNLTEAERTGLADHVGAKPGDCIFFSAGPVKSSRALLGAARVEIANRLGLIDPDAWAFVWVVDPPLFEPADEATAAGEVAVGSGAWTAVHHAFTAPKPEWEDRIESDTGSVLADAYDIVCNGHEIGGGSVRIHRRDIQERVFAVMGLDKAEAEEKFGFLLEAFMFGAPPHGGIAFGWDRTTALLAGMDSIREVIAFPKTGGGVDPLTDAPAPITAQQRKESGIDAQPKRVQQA
The experiment in a line: Assay for Asp RNA synthetase-1 from Mycobacterium tuberculosis. The experiment is classed as functional. Further details: scale not given: direction of the effect not stated beside the values. As to conditions: 30 µM.

Experiment [2] deals with Shiga toxin 2 (Escherichia coli O157:H7) (UniProt P09385+P09386). Put plainly: E. coli 0.157:H7 Shiga Toxin SOP - stx2 screening assay. The experiment is classed as functional. Details: scale not given: direction of the effect not stated beside the values. As to conditions: 30 µM.

Molecules are shown by their SMILES.

Regarding `c1cnc(NCc2ncn3c2CN(Cc2cccnc2)CCC3)nc1`, the Percent Effect in experiment [1] was -2.66%; in experiment [2], -5.14%.

As to `COCC(=O)N1CC[C@@H]2CN(Cc3cccc(Cl)c3)S(=O)(=O)[C@@H]2CC1`, the results for the Percent Effect in experiment [1] and in experiment [2] were 3.55% and -12.7%, respectively.

In the case of `Cc1noc(NC(=O)c2ccc(OC(F)(F)F)cc2)n1`, the results for the Percent Effect in experiment [1] and in experiment [2] were 3.01% and 62.3%, respectively.

For `Cc1ccc(NC(=O)Nc2cnc(N3CCN(C)CC3)nc2)c(Cl)c1`, the Percent Effect in experiment [1] is -3.19%; in experiment [2], -20.4%.

Take `CCn1cnnc1CNC(=O)NC(C)c1cccs1` (stereo not given): the figures for the Percent Effect in experiment [1] and in experiment [2] were 0.243% and -10.2%, respectively.

In the case of `O=C(NC1CC1)c1ccc2ccc(N3CCN(CC4CC4)CC3)n2c1`, the figures for the Percent Effect in experiment [1] and in experiment [2] were -1.8% and -80.6%, respectively.

`O=C(Cc1ccc2c(c1)OCCO2)NC1CCN(CC(F)F)CC1`: the values for the Percent Effect in experiment [1] and in experiment [2] were -1.24% and 11%, respectively.

Regarding `CCCc1cc(=O)[nH]c2nnc(SCC(=O)NCc3ccc(C)cc3)n12`, the Percent Effect in experiment [1] is -7.99%; in experiment [2], 2.17%.

As for `CC(=O)N1CCC2(CC1)COCCN2CCN(C)C`, the Percent Effect in experiment [1] turned out to be 0.524%; in experiment [2] it was 1.75%.

In the case of `CC(=O)N1CCC2(CCCN(Cc3ccc(Cl)c(C(F)(F)F)c3)C2)C1` (stereo not given), the results for the Percent Effect in experiment [1] and in experiment [2] were 6.54% and 4.87%, respectively.

`CCS(=O)(=O)N(C)C(=O)c1cc(C)n(-c2cccc(OC)c2)c1C`: the figures for the Percent Effect in experiment [1] and in experiment [2] were -6.83% and -4.96%, respectively.

As for `Cc1cnn(CC2CCCN2Cc2nnsc2Cl)c1` (stereo not given), the Percent Effect is -2.88% in experiment [1] and 9.02% in experiment [2].

`O=C(C[C@@H]1COC[C@H]2CN(Cc3ccncc3)C[C@@H]12)N1CCOCC1`: the Percent Effect is -4.65% in experiment [1] and -32% in experiment [2].

As to `c1cnc(N2CCCC(NCc3cccc4c3OCCO4)C2)nc1` (stereo not given), the Percent Effect is -1.35% in experiment [1] and 4.24% in experiment [2].

As to `Cc1ccc(OCC(=O)NS(=O)(=O)c2cccnc2)cc1C`, the Percent Effect was -2.57% in experiment [1] and 26.6% in experiment [2].

In the case of `Cc1cc(CN2CCN(C(=O)CCc3cccc(F)c3F)CC2)on1`, the Percent Effect in experiment [1] is -2.44%; in experiment [2], -2.21%.

Regarding `O=C(c1cnc(-c2cccs2)s1)N1CCCN2CCCC2C1` (stereo not given), the Percent Effect was 8.86% in experiment [1] and 1.08% in experiment [2].

In the case of `NC(=O)C1(Cc2ccccc2-c2ccccc2)CCCN(CC2CC2)C1` (stereo not given), the Percent Effect in experiment [1] is 2.13%; in experiment [2] it was -5.72%.

Regarding `CC(=O)c1cccc(OCCCC(=O)N(C)Cc2ccccn2)c1`, the results for the Percent Effect in experiment [1] and in experiment [2] were -1.04% and -20%, respectively.

For `Cc1noc([C@H]2CC[C@@H]3[C@@H](CCN3S(C)(=O)=O)O2)n1`, the Percent Effect in experiment [1] is 2.38%; in experiment [2], -3.33%.

For `CC(NC(=O)NCCCN1CCCCCC1)c1nncn1C` (stereo not given), the Percent Effect was 2.07% in experiment [1] and -17.6% in experiment [2].

As to `COCCN1CCCN(C(=O)NC(C)Cn2ccnc2)CC1` (stereo not given), the Percent Effect in experiment [1] was -1.32%; in experiment [2] it was -14.7%.

`CCn1cc(CN2CCCC(CO)(CCc3ccccc3)C2)c(C)n1` (stereo not given): the Percent Effect in experiment [1] is 0.494%; in experiment [2] it was -5.78%.

`CC(c1nc(C(C)(C)C)no1)N1CCN(CC(=O)N2CCOCC2)CC1` (stereo not given): the Percent Effect in experiment [1] was -1.23%; in experiment [2], 7.56%.

As to `Cn1cccc1C(=O)N1CCN(CC2CC2)c2ncccc2C1`, the Percent Effect in experiment [1] was 2.01%; in experiment [2] it was -11.1%.

With `CCOc1ccc(Cl)c(C(=O)N(C)C)n1`, the figures for the Percent Effect in experiment [1] and in experiment [2] were -0.544% and -62.5%, respectively.

Turning to `CN(Cc1nnc(-c2ccco2)o1)CC1CCCN1c1cccnn1` (stereo not given), the Percent Effect in experiment [1] worked out at 7.29%; in experiment [2] it was 11.7%.

With `Cc1cn2c(n1)CCC(NC(=O)CCn1ccnn1)C2` (stereo not given), the figures for the Percent Effect in experiment [1] and in experiment [2] were -3.77% and 19.8%, respectively.

Take `CCn1nc2c(cc1=O)CN(Cc1nc(N)c3ccccc3n1)CC2`: the values for the Percent Effect in experiment [1] and in experiment [2] were 1.61% and 15.6%, respectively.

On to `CNC(=O)c1nc2c(s1)CCN(C(=O)c1cccnc1)CC2`, for which the values for the Percent Effect in experiment [1] and in experiment [2] were 2.01% and -18.2%, respectively.

As for `CCn1nnc2c1C(COC)CN(Cc1cccs1)C2` (stereo not given), the Percent Effect in experiment [1] is -3.5%; in experiment [2], 5.25%.

Take `Cc1cnn(CC2CCCN2C(=O)c2cccc(-n3cnnn3)c2)c1` (stereo not given): the Percent Effect is -7.68% in experiment [1] and 9.64% in experiment [2].

Take `Cc1n[nH]c(C)c1C1COCCN1C(=O)c1cc(Cl)c[nH]1` (stereo not given): the results for the Percent Effect in experiment [1] and in experiment [2] were 2.63% and -24.9%, respectively.

`CCN1C(=O)C2(CCOCC2)c2cc(NC(=O)c3ccco3)ccc21`: the Percent Effect in experiment [1] is -3.45%; in experiment [2], -26.8%.

Turning to `CC(C)CC(=O)N1CCN(C(=O)N(C)C)CC2(CC(=O)N(C)C2)C1` (stereo not given), the results for the Percent Effect in experiment [1] and in experiment [2] were 1.73% and 1.92%, respectively.

For `O=C(c1cnn2c1OCCC2)N1CCN(C/C=C/c2ccccc2)CC1`, the Percent Effect in experiment [1] was 3.28%; in experiment [2], -6.18%.

For `CN(C)C(=O)CNC(=O)c1ccc(Cl)cc1F`, the Percent Effect in experiment [1] was -6.71%; in experiment [2], -8.79%.

As to `O=C(NC1CCS(=O)(=O)C1)c1sccc1-c1ccc(F)cc1` (stereo not given), the Percent Effect is -5.43% in experiment [1] and 3.12% in experiment [2].

Turning to `Cc1cccc(-c2noc(CN3CCCC3Cn3cccn3)n2)c1` (stereo not given), the Percent Effect in experiment [1] was -8.22%; in experiment [2], 28.6%.

With `O=C(N[C@@H]1CN(c2ncccn2)[C@@H]2CCCO[C@@H]21)c1cnccn1`, the Percent Effect in experiment [1] was determined as 7.31%; in experiment [2] it was 2.14%.

Take `CN(C)C(=O)c1nc2c(s1)CCN(C(=O)c1ccc(Cl)cc1)CC2`: the Percent Effect in experiment [1] is 2.36%; in experiment [2] it was -16.7%.

As for `CCNc1cc2c(nn1)CCN(C(=O)c1cccc3c1OCCO3)C2`, the results for the Percent Effect in experiment [1] and in experiment [2] were 7.68% and -25.7%, respectively.

For the compound `O[C@H]1CCN(Cc2ccoc2)[C@H]1Cc1cccnc1`, the Percent Effect in experiment [1] was 6.58%; in experiment [2], -6%.

Consider `Cc1cnc(CN2CCOC(Cn3nc(C)nc3C)C2)cn1` (stereo not given), for which the Percent Effect is -1.8% in experiment [1] and -9.64% in experiment [2].

In the case of `COc1ccc(F)cc1C(C)NC(=O)Cn1ccc(=O)n(C)c1=O` (stereo not given), the Percent Effect in experiment [1] is 0.602%; in experiment [2], -12.8%.

As to `CCN(CC)C(=O)c1nnn(Cc2ccccc2)c1OC`, the Percent Effect in experiment [1] came out at 0.348%; in experiment [2], 3.85%.

Turning to `CCc1noc(C(C)N2CCN(Cc3noc(C)n3)CC2)n1` (stereo not given), the Percent Effect in experiment [1] is -5.46%; in experiment [2], -10.9%.

Consider `Cc1cccc(C(=O)NCc2ccc(S(N)(=O)=O)cc2)n1`, for which the Percent Effect is -0.577% in experiment [1] and -16.4% in experiment [2].

Regarding `CNc1nc(C)c(C(=O)N2CCCCC2CN2CCCCCC2)s1` (stereo not given), the figures for the Percent Effect in experiment [1] and in experiment [2] were 1.75% and 1.34%, respectively.

For the compound `O=C(Cc1ccsc1)N1C[C@@H]2CN(Cc3ccoc3)CCO[C@@H]2C1`, the Percent Effect is -1.48% in experiment [1] and -6.92% in experiment [2].

These data come from ChEMBL document CHEMBL3988442, “University of Dundee, Small-Polar-MMV Screening Library” (2021).
